Data taken from PubChem BioAssay (NCI).
Compounds without any hit were thinned out: in the full panel of roughly 79,000, 15% have a hit. Values without a mark were called inactive. The source made the active and inactive calls. No stated cut-off is given here; in the data, active means growth inhibition above about 70%; inactive means the rest.

Assays:
[1] = NCI Yeast Anticancer Drug Screen. Data for the rad52 strain (AID 147);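 further: 0% = growth of vehicle-treated control cultures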; conditions: S. cerevisiae rad52 mutant growth inhibition, stronger effect = higher value
Outline: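 Yeast strain carrying a DNA damage repair alteration was exposed to test compounds. Growth inhibition was measured relative to vehicle-treated controls.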

[2] = NCI Yeast Anticancer Drug Screen. Data for the wt1 strain (AID 149);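 further: 0% = growth of vehicle-treated wt1 cultures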; conditions: S. cerevisiae wt1 strain (SPY 50644) growth inhibition, stronger effect = higher value
Outline: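 wt1 strain grown with compound or vehicle; inhibition taken from the growth difference.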

[3] = NCI Yeast Anticancer Drug Screen. Data for the mgt1 strain (AID 153); conditions: S. cerevisiae mgt1 mutant growth inhibition, stronger effect = higher value
Outline: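 Yeast mgt1 strain (DNA repair/cell-cycle alteration panel) exposed to compounds; growth inhibition measured relative to vehicle-treated controls.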

[4] = NCI Yeast Anticancer Drug Screen. Data for the rad50 strain (AID 155);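 further: 0% = growth of vehicle-only cultures of the same strain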; conditions: S. cerevisiae rad50 strain growth inhibition, stronger effect = higher value
Outline: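 DNA repair mutant yeast, compound exposure, growth read-out; inhibition is taken relative to vehicle.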

[5] = NCI Yeast Anticancer Drug Screen. Data for the mec2-1 strain (AID 157); conditions: S. cerevisiae mec2-1 strain, stronger effect = higher value
Outline: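 mec2-1 yeast strain, carrying an alteration in DNA damage repair or cell cycle control, was exposed to compounds; growth inhibition was measured relative to vehicle-treated controls.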

[6] = NCI Yeast Anticancer Drug Screen. Data for the rad14 strain (AID 159);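 further: 0% = growth of vehicle-treated control cultures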; conditions: S. cerevisiae rad14 strain growth inhibition, stronger effect = higher value
Outline: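 DNA repair-defective yeast, compound-exposed; % growth inhibition derived by comparison with vehicle-treated controls.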

[7] = NCI Yeast Anticancer Drug Screen. Data for the sgs1 mgt1 strain (AID 161);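 further: 0% = growth of cultures given vehicle only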; conditions: S. cerevisiae sgs1 mgt1 strain, stronger effect = higher value
Outline: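 This yeast growth screen uses a strain with defined DNA-repair lesions; compound-treated growth is compared with vehicle-treated growth.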

[8] = NCI Yeast Anticancer Drug Screen. Data for the CLN2oe strain (AID 163);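 further: 0% = growth of vehicle-only control cultures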; conditions: S. cerevisiae CLN2oe strain, stronger effect = higher value
Outline: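 Yeast cells carrying a defined cell-cycle control alteration were exposed to test compounds. Growth inhibition was scored against vehicle-treated control cultures.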

[9] = NCI Yeast Anticancer Drug Screen. Data for the cln2 rad14 strain (AID 165);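 further: 0% = growth equal to vehicle treated cultures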; conditions: S. cerevisiae cln2 rad14 strain, stronger effect = higher value
Outline: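 Yeast carrying cln2 and rad14 alterations (cell cycle control and DNA damage repair) were exposed to compounds. Growth inhibition was measured against vehicle-treated controls.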

[10] = NCI Yeast Anticancer Drug Screen. Data for the bub3 strain (AID 167); conditions: S. cerevisiae bub3 mutant strain, stronger effect = higher value
Outline: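 In this screen, a yeast mutant lacking normal mitotic checkpoint function is challenged with compound. Relative growth versus vehicle gives the inhibition value.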

[11] = NCI Yeast Anticancer Drug Screen. Data for the wt2 strain (AID 169);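 further: 0% = growth of vehicle-treated yeast cultures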; conditions: S. cerevisiae wt2 strain growth inhibition, stronger effect = higher value
Outline: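 Yeast cells were exposed to test compounds, and growth inhibition was measured relative to vehicle-treated controls.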

[12] = NCI Yeast Anticancer Drug Screen. Data for the mlh1 strain (AID 171);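 further: 0% = growth of vehicle-treated control cultures of the same strain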; conditions: S. cerevisiae mlh1 strain growth inhibition, stronger effect = higher value
Outline: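 Yeast carrying a defined genetic alteration in DNA damage repair or cell cycle control were exposed to test compounds. Growth inhibition was measured relative to vehicle-treated controls.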

[13] = NCI Yeast Anticancer Drug Screen. Data for the sgs1 strain (AID 173);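 further: 0% = growth of vehicle-only control cultures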; conditions: S. cerevisiae sgs1 mutant, stronger effect = higher value
Outline: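 Yeast mutant strains carrying defined defects in DNA damage repair or cell cycle control were exposed to test compounds. Growth inhibition was scored against vehicle-treated controls.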

[14] = NCI Yeast Anticancer Drug Screen. Data for the mlh1 rad18 strain (AID 175); conditions: S. cerevisiae mlh1 rad18 strain growth inhibition, stronger effect = higher value
Outline: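 Growth inhibition of the yeast strain was measured after compound exposure and expressed relative to vehicle-treated controls. The strain carries defined defects in DNA damage repair.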

[15] = NCI Yeast Anticancer Drug Screen. Data for the rad18 strain (AID 177); conditions: S. cerevisiae rad18 mutant growth inhibition, stronger effect = higher value
Outline: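 Yeast carrying a defined DNA damage repair alteration were exposed to compounds. Growth inhibition was expressed relative to vehicle-treated controls.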

[16] = at 5.0 µM (retest, dose inferred, filed as 0.5)
[17] = at 50.0 µM (retest, dose inferred, filed as 5.0)

SMILES: CC1CCC(C2=CSC3CCCCC3N2)CC1 (stereo not drawn)
- growth inhibition ([1]; at 1.2 µM): 21%
- growth inhibition ([1]; at 3.7 µM): 21%
- growth inhibition ([1]; at 11.0 µM): 21%
- growth inhibition ([1]; at 33.0 µM): 37%
- growth inhibition ([1]; at 100.0 µM): 78% (active)
- growth inhibition ([2]; at 1.2 µM): 14%
- growth inhibition ([2]; at 3.7 µM): -2%
- growth inhibition ([2]; at 11.0 µM): 3%
- growth inhibition ([2]; at 33.0 µM): 31%
- growth inhibition ([2]; at 100.0 µM): 65%
- growth inhibition ([3]; at 1.2 µM): -1%
- growth inhibition ([3]; at 3.7 µM): 4%
- growth inhibition ([3]; at 11.0 µM): 9%
- growth inhibition ([3]; at 33.0 µM): 32%
- growth inhibition ([3]; at 100.0 µM): 91% (active)
- growth inhibition ([4]; at 1.2 µM): 16%
- growth inhibition ([4]; at 3.7 µM): 23%
- growth inhibition [4, 16]: 17%
- growth inhibition ([4]; at 11.0 µM): 20%
- growth inhibition ([4]; at 33.0 µM): 37%
- growth inhibition [4, 17]: 13%
- growth inhibition ([4]; at 50.0 µM): 43%
- growth inhibition ([4]; at 100.0 µM): 74% (active)
- growth inhibition ([5]; at 1.2 µM): -36%
- growth inhibition ([5]; at 3.7 µM): 5%
- growth inhibition [5, 16]: -6%
- growth inhibition ([5]; at 11.0 µM): 3%
- growth inhibition ([5]; at 33.0 µM): 14%
- growth inhibition [5, 17]: 71% (active)
- growth inhibition ([5]; at 50.0 µM): 56.5%
- growth inhibition ([5]; at 100.0 µM): 80% (active)
- growth inhibition ([6]; at 1.2 µM): -20%
- growth inhibition ([6]; at 3.7 µM): -16%
- growth inhibition ([6]; at 11.0 µM): -11%
- growth inhibition ([6]; at 33.0 µM): -6%
- growth inhibition ([6]; at 100.0 µM): 76% (active)
- growth inhibition [7, 16]: -4%
- growth inhibition [7, 17]: 28%
- growth inhibition ([7]; at 50.0 µM): 51.1%
- growth inhibition ([8]; at 1.2 µM): -3%
- growth inhibition ([8]; at 3.7 µM): 13%
- growth inhibition ([8]; at 11.0 µM): 0%
- growth inhibition ([8]; at 33.0 µM): 22%
- growth inhibition ([8]; at 100.0 µM): 45%
- growth inhibition [9, 16]: 32%
- growth inhibition [9, 17]: 42%
- growth inhibition ([9]; at 50.0 µM): 11.6%
- growth inhibition ([10]; at 1.2 µM): 5%
- growth inhibition ([10]; at 3.7 µM): -4%
- growth inhibition [10, 16]: 42%
- growth inhibition ([10]; at 11.0 µM): 5%
- growth inhibition ([10]; at 33.0 µM): 29%
- growth inhibition [10, 17]: 84% (active)
- growth inhibition ([10]; at 50.0 µM): 66%
- growth inhibition ([10]; at 100.0 µM): 73% (active)
- growth inhibition ([11]; at 1.2 µM): -8%
- growth inhibition ([11]; at 3.7 µM): -3%
- growth inhibition ([11]; at 11.0 µM): -4%
- growth inhibition ([11]; at 33.0 µM): 19%
- growth inhibition ([11]; at 100.0 µM): 74% (active)
- growth inhibition ([12]; at 1.2 µM): 6%
- growth inhibition ([12]; at 3.7 µM): 4%
- growth inhibition ([12]; at 11.0 µM): 11%
- growth inhibition ([12]; at 33.0 µM): 28%
- growth inhibition ([12]; at 100.0 µM): 74% (active)
- growth inhibition ([13]; at 1.2 µM): 15%
- growth inhibition ([13]; at 3.7 µM): 5%
- growth inhibition ([13]; at 11.0 µM): 14%
- growth inhibition ([13]; at 33.0 µM): 35%
- growth inhibition ([13]; at 100.0 µM): 67%
- growth inhibition [14, 16]: 7%
- growth inhibition [14, 17]: 85% (active)
- growth inhibition ([14]; at 50.0 µM): 38.8%
- growth inhibition ([15]; at 1.2 µM): -5%
- growth inhibition ([15]; at 3.7 µM): -6%
- growth inhibition ([15]; at 11.0 µM): -6%
- growth inhibition ([15]; at 33.0 µM): 3%
- growth inhibition ([15]; at 100.0 µM): 45%
